# How the values were obtained:
# LOK = system: T1, LOK
# T1 construct: gene STK10
# IKK-alpha = system: T2, IKK-alpha
# T2 construct: gene CHUK
# IKK-beta = system: T3, IKK-beta
# T3 construct: gene IKBKB
# [1] = system: JAK1(JH1domain-catalytic)
# [2] = system: JAK2(JH1domain-catalytic)
# JNK3 = system: T4, JNK3
# T4 construct: gene MAPK10
# LZK = system: T5, LZK
# T5 construct: gene MAP3K13
# 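Also: kd values determined as follow-up on hits from a single-replicate KINOMEscan panel screen.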
smiles,measurement,setting,value
Cc1nnc(-c2ccc3occ(-c4ccc(S(C)=O)cc4)c3c2)[nH]1 (centres unmarked),Kd,HIPK3,0.34 µM
same,Kd,LOK,> 10 µM
Cc1c(O)cccc1Nc1ccnc2ccc(C(F)(F)F)cc12.Cl [GW466413],Kd,HUNK,> 10 µM
O=C1NC(=O)C(N2CCc3ccccc32)=C1c1ccccc1Cl [SB-373598],Kd,IKK-alpha,> 10 µM
same,Kd,LTK,> 10 µM
CC(C)(C)c1ccc(C(=O)Nc2cn3cc(Cl)ccc3n2)cc1,Kd,IKK-beta,> 10 µM
O=S(=O)(c1ccc(-c2ccnc3[nH]ccc23)cc1)N1CCCC1 [GSK846226],Kd,IKK-beta,0.27 µM
Cc1cc(N2Cc3ccccc3C2)nc(Nc2ccc(S(=O)(=O)N3CCOCC3)cc2)n1.Cl [GSK1669917],Kd,INSR,> 10 µM
COc1cc2ncnc(Nc3ccc4nc(-c5ccccc5)[nH]c4c3)c2cc1OC.Cl [GW282450],Kd,INSR,> 10 µM
Cc1c(Cn2ccn3c(=O)cc(N4CCOCC4)nc23)cccc1C(F)(F)F [GSK2289044],Kd,[1],> 10 µM
COc1ccc(CNC(=O)NC2CCN(c3ccnc(Nc4cc(OC)c(OC)c(OC)c4)n3)C2)cc1 (centres unmarked) [GSK1379748],Kd,[2],0.35 µM
COC(=O)c1c(-c2ccccc2)c2cc(OC)ccc2c(=O)n1Cc1ccccc1,Kd,JNK3,0.11 µM
Cn1ccc2ncnc(Oc3cccc(C(=O)Nc4ccccc4)c3)c21,Kd,LIMK1,> 10 µM
COc1ccc(C2=C(Nc3cccc(C(=O)O)c3)C(=O)NC2=O)cc1 [SB-390765],Kd,LIMK1,> 10 µM
Nc1ncnc2[nH]c(-c3ccccc3)nc12 [AH5015],Kd,LTK,> 10 µM
O=C(O)COc1ncnc2cc(-c3ccc4[nH]ncc4c3)sc12,Kd,LTK,> 10 µM
O=c1cc(N2CCOCC2)nc2n(Cc3cccc(Cl)c3Cl)ccn12 [GSK2286295],Kd,LYN,> 10 µM
O=C(Nc1n[nH]c2cc(-c3cccc(F)c3F)ccc12)C1CC1 [SB-733894],Kd,LZK,> 10 µM
COc1cccc(-c2cc(-c3c[nH]nc3-c3ccccn3)ccn2)c1 [GW680338],Kd,MAK,> 10 µM
Cc1cc(-c2ccc3c(c2)CC[C@@H](N[C@@H](C)c2ccccc2)C3)cnc1N.Cl [GW412617],Kd,MAP4K2,0.043 µM
